The target in experiment [1] is Cytochrome P450 3A4 (Homo sapiens) (UniProt P08684). The experiment is described as follows: qHTS Assay for Inhibitors and Substrates of Cytochrome P450 3A4 (AID 884). For activity change, negative = inhibition: % is set by controls: 0 for no effect and ±100 for the full control effect. Note: nearly all actives have a fitted effect of over 50% in size. Note: potency is the fitted concentration of half-maximal effect. In a few lines: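 Luminescent readout of luciferin produced by CYP3A4 (20 nM) dealkylation of Luciferin-PPXE, 25 uM (its KM). NADPH-driven reaction ran 60 min at RT after 10 min compound preincubation; data scaled to 57 uM ketoconazole as 100% inhibition.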

For experiment [2] the target is unchanged. The experiment is described as follows: qHTS Assay for Activators of Cytochrome P450 3A4 (AID 885). Note: nearly all actives have a fitted effect of over 65% in size. In a few lines: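 Using 20nM recombinant human CYP3A4 in potassium phosphate (200mM), substrate Luciferin-PPXE at 25uM, luminescent luciferin detection followed a 60-min RT NADPH reaction; data scaled to 57 uM ketoconazole.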
For orientation: In qHTS, concentration-response curves come from the screen itself.

Experiment [3] in a line: Confirmation and Secondary Assay for Modulators of Hemoglobin Beta Chain Splicing at IVS2 654 locus (AID 910).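 Note: HeLa cells stably carrying EGFP split by mutant beta-globin IVS2-654 intron; % of control where 0% means no effect.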 In a few lines:
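HeLa cells stably expressing EGFP interrupted by β-globin IVS2-654 intron, seeded overnight in Opti-MEM/2% FCS, then treated 2 days at 37 °C. Restored splicing read as total peak GFP intensity per well by laser scanning cytometry (488 nm excitation, 500–520 nm emission); 500 nM antisense PNA as control.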

Experiment [4] in a line: Confirmation and Secondary Assay for Modulators of Hemoglobin Beta Chain Splicing at IVS2 705 locus (AID 930).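 Note: HeLa cells stably expressing the EGFP-705 splicing reporter; GFP fluorescence per well restored by corrected splicing of the IVS2-705 intron in EGFP; % of control where 0% means no effect.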 In a few lines:
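Secondary splice-site specificity test uses HeLa expressing CMV-driven EGFP interrupted by IVS2-705; cells were treated 2 days at 37C with 500 nM antisense PNA as positive control.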

The nature of experiment [5]: qHTS Assay for Lipid Storage Modulators (AID 1519; calls by dose curve; for activity change, negative = inhibition: % is set by controls: 0 for no effect and ±100 for the full control effect). Conditions: Drosophila S3 cells, BODIPY lipid droplet/cell ratio, laser cytometry, cells loaded with oleic acid; for activity change, negative = inhibition: at 57.5 µM (top of the series). In a few lines: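 Cells seeded at 5,000 per well were treated with compounds over a concentration series and loaded with oleic acid (400 uM, as added). Lipid droplet fluorescence (488 nm excitation, 500-530 nm channel) was read by laser-scanning cytometry and normalized to 20 uM Triacsin C.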

Experiment [6] deals with Ubiquitin carboxyl-terminal hydrolase 1 (Homo sapiens) (UniProt O94782). The experiment can be described thus: Inhibitors of USP1/UAF1: Pilot qHTS (AID 504865).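 Note: rhodamine fluorescence freed from ubiquitin-rhodamine substrate followed over time; top concentration of the series differs between compounds; % is set by controls: 0 for no effect and ±100 for the full control effect; nearly all actives have a fitted effect of over 35% in size.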 The procedure, abridged: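 Enzyme-free wells gave the negative control, while test wells held 1nM USP1/UAF1 preincubated with compound for 15 min at room temperature. Ub-Rho at 150nM final started the reaction, and fluorescence at 480/540 nm was recorded kinetically.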

Experiment [7] deals with DNA dC->dU-editing enzyme APOBEC-3G (Homo sapiens) (UniProt Q9HC16). The experiment can be described thus: qHTS for inhibitors of Vif-A3G interactions: Validation (AID 588379). Note: 0% is about no effect. The procedure, abridged: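 Yellow fluorescence (Ex 488, Em 500-530) of Vif-coexpressing HeLa A3G-eYFP cells, scanned by Acumen cytometer, reports blocked A3G degradation. Cells plated at 700/well overnight at 37 deg C before compound addition, then a further overnight compound incubation at 37 deg C.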

For experiment [8], the target named is Luciferin 4-monooxygenase (Photinus pyralis) (UniProt P08659). The experiment is described as follows: Biochemical firefly luciferase enzyme assay for NPC (AID 624030).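 Note: purified P. pyralis luciferase at 10 nM with luciferin and ATP substrate; 0% = DMSO and -100% = full luciferase inhibition by PTC124 control; nearly all actives have a fitted effect of over 70% in size.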 The procedure, abridged: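 Purified P. pyralis luciferase at 10 nM in 50 mM Tris Acetate (final), luminescence read within 5 minutes of enzyme addition to compounds. Activity normalised to PTC124 versus DMSO; concentration-response curves classed by r2, magnitude and activity.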

[9] abbreviates: measured here: cell count channel max response.
Setting [10] is: measured here: lipid channel max response.

Inconclusive results are not listed. Active and inactive are the calls of the source. Unless noted, calls come from the whole dose curve; as a rule, active = well fitted curve in the direction sought with a large enough effect; inconclusive = small, poorly fitted or top-dose-only effect, or another doubt; inactive = no such curve, though single readings can be large; an effect the other way counts as inactive or inconclusive.

Chain of Ubiquitin carboxyl-terminal hydrolase 1 (Homo sapiens) (O94782 whole entry, looked up): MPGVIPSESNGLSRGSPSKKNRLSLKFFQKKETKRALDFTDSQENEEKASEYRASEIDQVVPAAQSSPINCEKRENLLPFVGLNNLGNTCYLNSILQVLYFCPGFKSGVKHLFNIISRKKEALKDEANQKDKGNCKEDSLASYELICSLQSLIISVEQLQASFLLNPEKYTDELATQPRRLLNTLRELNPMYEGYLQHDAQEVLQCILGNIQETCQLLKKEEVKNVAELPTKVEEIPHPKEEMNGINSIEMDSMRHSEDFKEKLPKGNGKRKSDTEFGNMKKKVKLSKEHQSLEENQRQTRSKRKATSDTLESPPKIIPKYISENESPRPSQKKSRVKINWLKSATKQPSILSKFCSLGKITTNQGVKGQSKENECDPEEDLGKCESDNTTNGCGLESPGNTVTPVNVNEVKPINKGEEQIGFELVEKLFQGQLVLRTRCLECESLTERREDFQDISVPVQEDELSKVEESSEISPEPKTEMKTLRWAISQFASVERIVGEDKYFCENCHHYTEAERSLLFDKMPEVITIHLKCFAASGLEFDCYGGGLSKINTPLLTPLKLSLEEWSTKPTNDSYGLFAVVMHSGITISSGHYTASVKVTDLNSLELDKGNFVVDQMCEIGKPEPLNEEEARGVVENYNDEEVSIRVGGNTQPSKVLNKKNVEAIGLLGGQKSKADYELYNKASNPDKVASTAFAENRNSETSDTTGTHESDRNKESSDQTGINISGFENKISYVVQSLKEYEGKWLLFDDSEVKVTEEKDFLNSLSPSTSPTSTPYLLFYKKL
Chain of DNA dC->dU-editing enzyme APOBEC-3G (Homo sapiens) (Q9HC16 whole entry, looked up): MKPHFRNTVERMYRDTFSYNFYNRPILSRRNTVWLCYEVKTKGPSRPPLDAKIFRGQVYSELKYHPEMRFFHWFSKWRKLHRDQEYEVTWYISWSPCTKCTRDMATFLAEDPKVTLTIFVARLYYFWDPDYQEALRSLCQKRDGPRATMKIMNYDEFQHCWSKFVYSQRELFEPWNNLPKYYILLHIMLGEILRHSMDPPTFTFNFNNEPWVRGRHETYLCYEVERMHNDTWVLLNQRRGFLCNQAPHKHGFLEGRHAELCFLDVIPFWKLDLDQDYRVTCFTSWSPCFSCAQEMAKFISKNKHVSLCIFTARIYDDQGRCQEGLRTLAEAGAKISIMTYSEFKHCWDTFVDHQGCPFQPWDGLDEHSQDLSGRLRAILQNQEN
Chain of Cytochrome P450 3A4 (Homo sapiens) (P08684 whole entry, looked up): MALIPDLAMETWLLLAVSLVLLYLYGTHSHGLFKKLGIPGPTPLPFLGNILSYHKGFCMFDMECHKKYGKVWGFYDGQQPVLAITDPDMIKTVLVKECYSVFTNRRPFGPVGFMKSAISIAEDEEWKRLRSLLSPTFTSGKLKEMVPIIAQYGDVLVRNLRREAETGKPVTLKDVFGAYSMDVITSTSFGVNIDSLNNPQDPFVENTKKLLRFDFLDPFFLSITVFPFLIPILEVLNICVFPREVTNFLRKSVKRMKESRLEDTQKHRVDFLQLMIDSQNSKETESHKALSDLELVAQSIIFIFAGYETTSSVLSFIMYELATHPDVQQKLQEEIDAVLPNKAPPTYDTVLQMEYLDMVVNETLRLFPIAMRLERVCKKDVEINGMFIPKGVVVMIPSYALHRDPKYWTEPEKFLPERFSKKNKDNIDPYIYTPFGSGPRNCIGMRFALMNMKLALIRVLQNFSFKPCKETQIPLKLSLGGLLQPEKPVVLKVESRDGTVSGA
Chain of Luciferin 4-monooxygenase (Photinus pyralis) (P08659 whole entry, looked up): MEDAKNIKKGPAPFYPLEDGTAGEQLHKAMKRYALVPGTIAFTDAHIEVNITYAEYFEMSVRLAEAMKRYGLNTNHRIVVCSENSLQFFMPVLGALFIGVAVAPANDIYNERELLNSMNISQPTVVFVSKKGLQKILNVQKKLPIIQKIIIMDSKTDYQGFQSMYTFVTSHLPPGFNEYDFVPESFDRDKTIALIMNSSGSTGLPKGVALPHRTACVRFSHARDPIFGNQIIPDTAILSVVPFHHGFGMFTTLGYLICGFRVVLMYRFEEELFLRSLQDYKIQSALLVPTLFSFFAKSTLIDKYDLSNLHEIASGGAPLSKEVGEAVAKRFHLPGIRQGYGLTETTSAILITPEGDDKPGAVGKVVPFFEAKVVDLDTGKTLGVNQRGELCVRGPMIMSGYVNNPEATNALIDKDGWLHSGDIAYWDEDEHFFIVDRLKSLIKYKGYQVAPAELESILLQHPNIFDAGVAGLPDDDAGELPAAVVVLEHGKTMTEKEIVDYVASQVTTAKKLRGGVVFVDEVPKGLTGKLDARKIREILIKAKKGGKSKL

Regarding `COc1cc(OC)c2c(=O)c(O)c(-c3ccc(OC)c(OC)c3)oc2c1`, the Potency in experiment [1] is 2.51 µM (active). Further, the Potency entry in experiment [2], in experiment [3], in experiment [4] and in experiment [6] was “inactive” throughout. For the same compound, the activity change, negative = inhibition in experiment [5] was 4.09% (inactive). Moreover, the max response in experiment [5] (setting [9]) was determined as 5.03%; in experiment [5] (setting [10]), 9.16%.

On to `O=c1[nH]c(=O)n([C@@H]2O[C@H](CO)[C@@H](O)[C@H]2O)cc1F`, for which the Potency result in experiment [1] and in experiment [6] was “inactive” in each case. In addition, in experiment [5], the activity change, negative = inhibition was -3.28% (inactive). In addition, the max response in experiment [5] (setting [9]) is 0.66%; in experiment [5] (setting [10]) it was -5.85%. For the same compound, the compound was classed as inactive in experiment [7].

As to `COc1ccc2c(c1)OCC(Cc1ccc(OC)c(O)c1)C2=O` (configuration not stated), the Potency in experiment [1] is 25.1 µM (active). Also, the Potency result in experiment [2], in experiment [3], in experiment [4] and in experiment [6] was “inactive” in each case. Further, in experiment [5], the activity change, negative = inhibition is 6.62% (inactive). Besides, the max response in experiment [5] (setting [9]) came out at 3.51%; in experiment [5] (setting [10]), 13%.

As to `C=C1C2CC[C@@]3(C)C(c4ccoc4)OC(=O)C[C@@]13OC1CC(=O)C(C)(C)C(C(O)C(=O)OC)[C@]12C` (some centres not stated), the Potency in experiment [1] was 2.51 µM (active). Also, the Potency entry in experiment [2], in experiment [3], in experiment [4] and in experiment [6] was “inactive” in each case. The activity change, negative = inhibition in experiment [5] is -0.848% (inactive). For the same compound, the max response in experiment [5] (setting [9]) worked out at 11.1%; in experiment [5] (setting [10]) it was 18.5%.

As to `CC(=O)OC1CC(OC(C)=O)[C@]2(C)C(CC(OC(C)=O)[C@]3(C)C2CC[C@@]2(C)C(c4ccoc4)OC(=O)C4O[C@]432)C1(C)C` (some centres not stated), the Potency in experiment [1] was 1.26 µM (active). The Potency entry in experiment [2], in experiment [3] and in experiment [6] was “inactive” in each case. In experiment [5], the activity change, negative = inhibition is 0.867% (inactive). Moreover, the max response in experiment [5] (setting [9]) is -4.64%; in experiment [5] (setting [10]), -0.493%.

`CC1(C)SC2C(NC(=O)C(N)c3ccccc3)C(=O)N2C1C(=O)O` (configuration not stated): the Potency entry in experiment [3], in experiment [4], in experiment [6] and in experiment [8] was “inactive” throughout. Also, in experiment [5], the activity change, negative = inhibition was 7.23% (inactive). Besides, the figures for the max response in experiment [5] (setting [9]) and in experiment [5] (setting [10]) were 15.7% and 29.5%, respectively.

Turning to `Nc1ccn([C@H]2C[C@H](O)[C@@H](CO)O2)c(=O)n1`, the Potency result in experiment [1] and in experiment [6] was “inactive” in each case. For the same compound, the activity change, negative = inhibition in experiment [5] was 0.617% (inactive). Also, the max response in experiment [5] (setting [9]) is 3.42%; in experiment [5] (setting [10]), 2.44%. Also, in experiment [7], the call was inactive.

In the case of `C=C1C(C2(C)C=CC(=O)C(C)(C)C2CC(=O)OC)CC[C@@]2(C)C(c3ccoc3)OC(=O)C3OC132` (some centres not stated), the Potency in experiment [1] was 2.51 µM (active). In addition, the Potency entry in experiment [2], in experiment [3], in experiment [4] and in experiment [6] was “inactive” throughout. Besides, the activity change, negative = inhibition in experiment [5] was 4.06% (inactive). Further, the max response in experiment [5] (setting [9]) came out at 5.07%; in experiment [5] (setting [10]) it was 10.2%.

For `O=c1cc(-c2ccccc2)oc2cccc(O)c12`, the Potency result in experiment [2], in experiment [3], in experiment [4] and in experiment [6] was “inactive” in each case. Besides, the activity change, negative = inhibition in experiment [5] was 19.1% (inactive). Moreover, the max response came out at 2.34% in experiment [5] (setting [9]) and 21.9% in experiment [5] (setting [10]). Also, in experiment [7], the result was inactive.

In the case of `O=c1cc(-c2cccc(O)c2)oc2ccc(O)cc12`, in experiment [1], the Potency is 3.98 µM (active). Further, the Potency entry in experiment [2], in experiment [3], in experiment [4] and in experiment [6] was “inactive” throughout. In experiment [5], the activity change, negative = inhibition is 13.1% (inactive). Also, the max response amounted to 3.49% in experiment [5] (setting [9]) and 17.7% in experiment [5] (setting [10]).

With `COc1c(Cl)ccc(Cl)c1C(=O)O`, the Potency result in experiment [1], in experiment [3], in experiment [4] and in experiment [6] was “inactive” each time. Besides, the activity change, negative = inhibition in experiment [5] was 0.0476% (inactive). The max response was -8.45% in experiment [5] (setting [9]) and -7.42% in experiment [5] (setting [10]).

With `O=c1c(-c2ccc(O[C@@H]3O[C@H](CO)[C@@H](O)[C@H](O)[C@H]3O)cc2)coc2cc(O)cc(O)c12`, the Potency result in experiment [1] and in experiment [6] was “inactive” throughout. The activity change, negative = inhibition in experiment [5] was 7.95% (inactive). Moreover, the max response in experiment [5] (setting [9]) is -1.95%; in experiment [5] (setting [10]), 5.64%. Further, the compound was classed as inactive in experiment [7].

Source of the values: PubChem BioAssay (NCATS).
